Data: PubChem BioAssay (EPA / NIEHS)
The source holds several records for some structures; these can differ, active in one and inactive in another. The source made the active and inactive calls. The calls were made as follows: active = hit-call score of the fitted dose curve at least 0.9, where 1 is the maximum; inactive = score below 0.9.

Target: Hypoxia-inducible factor 1-alpha (Homo sapiens) (UniProt Q16665)
Experiment: ATG_HIF1a_CIS: Attagene CIS-FACTORIAL HepG2 Assay for human Hypoxia Inducible Factor 1 (HIF1A) (AID 2282951)
Conditions: HepG2 Attagene cis-factorial HIF1a reporter transcription; actives raise or lower the signal
Procedure: ATG_CIS is a cell-based, multiplexed-readout assay that uses HepG2, a human liver cell line, with measurements taken at 24 hours after chemical dosing in a 24-well plate.ATG_HIF1a_CIS is one of 52 assay component(s) measured or calculated from the ATG_CIS assay. It is designed to make measurements of mRNA induction, a form of inducible reporter, as detected with fluorescence intensity signals by Reverse transcription polymerase chain reaction (RT-PCR) and Capillary electrophoresis technology.Data from the assay component ATG_HIF1a_CIS was analyzed into 1 assay endpoint. This assay endpoint, ATG_HIF1a_CIS, was analyzed with bidirectional fitting relative to DMSO as the negative control and baseline of activity. Using a type of inducible reporter, measures of mRNA for gain or loss-of-signal activity can be used to understand the reporter gene at the transcription factor-level as they relate to the gene HIF1A. Furthermore, this assay endpoint can be referred to as a primary readout, because this assay has produced multiple assay endpoints where this one serves a reporter gene function. To generalize the intended target to other relatable targets, this assay endpoint is annotated to the dna binding intended target family, where the subfamily is basic helix-loop-helix protein.
Human liver HepG2 cells are transiently transfected with multiple reporter transcription units (MRTUs) in 6-well plates using FuGene 6 reagent (Roche; 3 ml FuGene/1 mg DNA). The MRTU constructs are regulated by a cis-regulating element (promoter). […] A major difference between the CIS and TRANS system is that in CIS activities of endogenous TFs are measured, whereas the TRANS assay evaluates changes in activities of exogenous, chimeric NR-Gal4 proteins. […] At the end of 24 hour incubation, total RNA was isolated using TriZol reagent (Invitrogen). The isolated RNA is then reverse-transcribed using oligo(dT) primer and Mo-MLV reverse transcriptase (Invitrogen) with DNAse I (Ambion) treatment for 30 min. The one-tenth of the produced cDNA was amplified by PCR using Taq DNA polymerase (Invitrogen) and two reporter sequence-specific primers. The PCR products were fluorescently labeled by primer extension with 6-arboxyfluorescein (6-FAM) 5'-labeled reporter sequence-specific primer (2 min at 95 C, 20 s at 68 C and 10 min at 72 C) and these products were digested with 5U of HpaI (New England Biolabs) for 2h at 37 C. The fragments were purified using Qiaquick PCR columns (Qiagen), analyzed on an ABI 3130xL genetic analyzer (Applied Biosystems) with peak positions identified by using a set of X-rhodamine (ROX)-labeled MapMarker1000 molecular weight standards (BioVentures). The raw capillary electrophoresis data was processed using Attagraph software (Attagene).

Chain of Hypoxia-inducible factor 1-alpha (Homo sapiens) (Q16665 whole entry, looked up): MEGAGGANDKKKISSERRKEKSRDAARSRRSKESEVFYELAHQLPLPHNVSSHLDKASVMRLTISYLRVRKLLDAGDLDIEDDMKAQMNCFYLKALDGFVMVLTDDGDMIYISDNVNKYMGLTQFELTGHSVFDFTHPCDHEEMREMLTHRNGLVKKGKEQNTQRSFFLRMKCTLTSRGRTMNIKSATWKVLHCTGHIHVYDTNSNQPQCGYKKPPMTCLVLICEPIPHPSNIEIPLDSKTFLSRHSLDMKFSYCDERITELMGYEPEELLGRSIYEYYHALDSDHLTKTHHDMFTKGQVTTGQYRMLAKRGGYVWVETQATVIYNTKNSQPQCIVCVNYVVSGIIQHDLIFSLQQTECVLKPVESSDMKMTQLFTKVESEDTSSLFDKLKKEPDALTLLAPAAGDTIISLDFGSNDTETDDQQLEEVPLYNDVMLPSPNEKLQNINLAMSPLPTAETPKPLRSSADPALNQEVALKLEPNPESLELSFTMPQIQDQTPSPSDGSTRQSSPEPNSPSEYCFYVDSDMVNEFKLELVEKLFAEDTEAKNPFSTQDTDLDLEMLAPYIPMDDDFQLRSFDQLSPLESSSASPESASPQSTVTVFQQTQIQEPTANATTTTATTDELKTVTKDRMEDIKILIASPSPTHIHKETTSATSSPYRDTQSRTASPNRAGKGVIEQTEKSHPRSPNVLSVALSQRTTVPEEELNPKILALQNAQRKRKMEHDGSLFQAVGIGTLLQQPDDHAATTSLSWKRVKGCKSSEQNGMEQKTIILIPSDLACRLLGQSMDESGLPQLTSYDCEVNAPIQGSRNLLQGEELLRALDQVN

SMILES	outcome	AC50
O=S1(=O)OC(c2cc(Br)c(O)c(Br)c2)(c2cc(Br)c(O)c(Br)c2)c2ccccc21	inactive	
Brc1ccc(Br)cc1	inactive	
c1ccc2sc(SNC3CCCCC3)nc2c1		100 µM (active)
CC(C)C(C)(N)C#N (stereo not given)	inactive	
NNCCO	inactive	
CC(C)CP(=S)(S)CC(C)C	inactive	
Cc1ccc(CCl)cc1	inactive	
CCCCCCCCCCCCBr	inactive	
CC(C)(C)c1ccccc1O		182 µM (active)
Brc1ccc(Oc2c(Br)cc(Br)cc2Br)c(Br)c1	inactive	
C#CCOC(=O)/C=C(C)/C=C/CC(C)CCCC(C)C (stereo not given)	inactive	
O=C(CCl)NCO	inactive	
CCCCN(CCCCO)N=O	inactive	
Cc1ccccc1OP(=O)(Oc1ccccc1C)Oc1ccccc1C	inactive	
O=C(NC(=O)c1c(F)cccc1F)Nc1cc(Cl)c(OC(F)(F)C(F)C(F)(F)F)cc1Cl (stereo not given)	inactive	
COc1nn(C(=O)NS(=O)(=O)c2ccccc2OC(F)(F)F)c(=O)n1C	inactive	
Cc1cc(Cl)ccc1N	inactive	
C[N+](C)(C)Cc1ccccc1	inactive	
C=CCc1ccccc1O	inactive	
CCCCC(CC)C(=O)Cl (stereo not given)	inactive	

SMILES	outcome	AC50
CCN(N=O)C(N)=O	inactive	
O=[N+]([O-])c1ccccc1O	inactive	
CC(c1ccccc1)(c1ccc(O)cc1)c1ccc(O)cc1	inactive	
CC[N+](CC)(CC)CC	inactive	
Cc1cc(-c2cc(C)c(N)c(C)c2)cc(C)c1N	inactive	
N#Cc1cccnc1	inactive	
c1csc(-c2ccc(-c3cccs3)s2)c1		3.28 µM (active)
C#CCO	inactive	
CCCCOP(=O)(CCCC)OCCCC	inactive	
ClCc1ccccc1Cl	inactive	
CCCCCCCCCCCCOS(=O)(=O)O	inactive	11.1 µM (active)
N#CS	inactive	
CC(c1ccc(O)cc1)c1ccc(O)cc1	inactive	
CCOc1cc(C=O)ccc1O	inactive	
CCOP(=S)(OCC)O/N=C(\C#N)c1ccccc1		67.2 µM (active)
O=S(=O)(C(Cl)(Cl)Cl)C(Cl)(Cl)Cl	inactive	
CC(C=O)Cc1ccc2c(c1)OCO2 (stereo not given)	inactive	
CCCSP(=S)(OCC)Oc1ccc(Cl)cc1Cl (stereo not given)	inactive	
CC(=O)C(F)(F)C(F)(F)F	inactive	
